# Data from PubChem BioAssay AID2472 (National Center for Advancing Translational Sciences (NCATS), 2010).
# Values joined by “and” are separate entries in the source; they are usually repeats but may differ in a detail not shown here. Identical values can stand only once. The campaign covered roughly 290,000 compounds. About 2,000 (0.69%) were called active. Rule as the data show it: active = activity change below about -30%; inactive = the rest, inconclusive results apart. This excerpt belongs to a sample that is enriched for actives. The source holds several records for some structures; these can differ, active in one and inactive in another.
# Experiment: qHTS Assay for Inhibitors of Fructose-1,6-bisphosphate Aldolase from Giardia Lamblia: Coupling assay counterscreen
# Details: coupling enzyme system counterscreen, AmpLite Red fluorescence; at 58.2 µM (top of the series)
# From the text: MLPCN Grant: MH085699-01 Assay Provider: Osnat Herzberg, University of Maryland NCGC Assay Overview: The objective of this project is to obtain compounds that inhibit Giardia lamblia growth. G. lamblia is a human pathogen which afflicts impoverished nations; it is the most common cause of outbreaks of diarrhea in the United States. During the course of our study of potential drug targets in Giardia, we have identified the Class II (Zn2+ functions in electrophilic catalysis) fructose-1,6-bisphosphate aldolase (FBPA) as an excellent candidate for drug targeting. FBPA is a key glycolytic pathway enzyme, essential for G. lamblia survival. The human FBPA belongs to the Class I aldolases, which have a different substrate binding site structure and a radically different catalytic mechanism (employing a lysine-Schiff base intermediate). Therefore, affinity-based or mechanism-based inhibitors of the Giardia FBPA are expected not to interfere with the catalytic function of the human FBPA. A glyceraldehyde-3-phosphate dehydrogenase/triose phosphate isomerase/NAD/arsenate coupled assay was adapted to the 1536-well HTP format for use in the primary screen. This was done by coupling it to a diaphorase/resazurin/resorufin reaction that can be monitored by fluorescence (excitation, 544 nm; emission, 590 nm). Compounds identified in this screen will be further evaluated by coupling the […]/triose phosphate isomerase/NADH assay to a phenazine methosulfate/tetranitroblue tetrazolium color reaction. False positives due to the dehydrogenases and diaphorase inhibition will be eliminated, and selectivity assay will triage inhibitors of mammalian triose phosphate isomerase and the Class I FBPA. G. lamblia FBPA inhibitors identified by the in vitro analyses will be examined for growth inhibition of Giardia trophozoites, and for cytotoxicity in human cells. This assay specifically addresses whether activity observed in the primary screen (AID 2451) is related to inhibition of the coupling assay used, as opposed to inhibition of aldolase. Actives in this assay are considered inconclusive for activity against aldolase.
# NCGC Assay Protocol: Step,Parameter,Value,Description 1,Coupling enzyme reagent,2 uL,glyceraldehyde-3-phosphate 2,Compound,23 nL,3.68 nM-57.5 uM final concentration 3,Time,10 min,RT Incubation 4,Substrate/detection Reagent,2 uL,Substrate + enzyme coupling system + AmpLite Red kit 5,Time,20 min,RT Incubation 6,Detector,525 nm/598 nm (Fluorescence),ViewLux Fluorescence Read (Read 1) Notes: 1,Medium-binding black solid-bottom Kalypsys plates. FRD or Kalypsys dispenser. 2,Compound Library (10 mM ,1:5 dilution). Pin-transferred for a [final] range of 3.68 nM-57.5 uM. 3,RT incubation 4,FRD or Kalypsys dispenser, 2 uL of reaction mixture. Bottle kept at 4C and covered in foil to protect from light. 5,RT incubation 6,ViewLux Protocol 1194; Excitation filter wheel A (525/20 Pol; BODIPY TMR FP), Emission filter wheel B (598/25 S; BODIPY TMR FP S). Keywords: Fructose-bisphosphate aldolase, FBPA , Giardia lamblia , Giardia, HTS, Inhibitors
# % is scaled to controls: 0 for no effect and ±100 for the full control effect.
row,SMILES,"activity change, negative = inhibition"
1,CCCCCCCCCCCCN=C(N)N,-0.411% (inactive)
2,CC(=O)[O][Sn]([c]1ccccc1)([c]1ccccc1)[c]1ccccc1,-1.83% (inactive)
3,CN(C)C[C@H]1CCCC[C@]1(O)c1cccc(O)c1,0.267% (inactive)
4,CCOC(=O)c1c(N)n(Cc2ccccc2)c2nc3ccccc3nc12,-2.59% (inactive)
5,C[C@@H]1C[C@H]2CC[C@H](O2)[C@H](C)C(=O)O[C@@H](C)C[C@@H]2CC[C@@H](O2)[C@@H](C)C(=O)O[C@H](C)C[C@H]2CC[C@H](O2)[C@H](C)C(=O)O[C@@H](C)C[C@@H]2CC[C@@H](O2)[C@@H](C)C(=O)O1,-0.707% (inactive)
6,Cc1cccc2c(CCN)c[nH]c12,-2.64% (inactive)
7,CO[C@H]1[C@@H](O)[C@@H](C)O[C@H](O[C@H]2[C@H](Oc3cccc4c(O)c5c(=O)oc6ccc(C)c7c(=O)oc(c34)c5c67)O[C@H](C)[C@H](O)[C@@H]2O)[C@@H]1O,-47.8% (active)
8,C[C@]12O[C@H](C[C@@]1(O)C(=O)O)n1c3ccccc3c3c4c(c5c6ccccc6n2c5c31)CNC4=O,0.208% (inactive)
9,C[C@H]1C/C=C/[C@@H]2[C@@H]3O[C@]3(C)[C@@H](C)[C@H]3[C@H](Cc4ccccc4)NC(=O)[C@]32OC(=O)O/C=C/[C@](C)(O)C1=O,1.28% (inactive)
10,N#Cc1cc(Br)c(O)c(Br)c1,2.57% (inactive)
11,NCCc1c[nH]c2ccc(O)cc12,-9.84% (inactive) and -40.6% (active)
12,C/C(CCc1c[nH]c2ccccc12)=N\O,-2.5% (inactive)
13,Nc1ccc(-c2ccc(N)c(N)c2)cc1N,3.84% (inactive)
14,CCOC(=O)C(O)(c1ccc(NC(=O)c2ccco2)c(OC)c1)C(F)(F)F (stereo not given),-4.29% (inactive)
15,COc1cc(Cn2c(N)c(C(=O)NCc3ccco3)c3nc4ccccc4nc32)cc(OC)c1OC,-52% (active)
